The panel holds about 83,000 compounds, 20% with a hit somewhere; the sample as a whole holds those more often.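 A percent growth of 40 corresponds to 60% growth inhibition; 0 means no net growth; -100 means all cells died. Active threshold: below 10.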 Values without a mark were called inactive. The source made the active and inactive calls.
What follows are compounds tested on OVCAR-3 ovarian (assay: NCI-60 one-dose screen, 48 h (100 = growth as untreated, 0 = no growth, -100 = all killed)). Settings: 10 µM unless noted.
With N=C(N)c1ccc(-c2ccc(-c3ccco3)o2)cc1F the growth was 54.1%. In the case of CCOC(=O)Cn1c(-c2nonc2NC(=O)c2ccccc2F)nc2ccccc21, the growth is reported as 56.7%. Compound CC(C)OC1OC(OC(C)C)C(OC(C)C)OC1OC(C)C (stereo not drawn) has a growth of 99.5%. Cc1nn(-c2ccccc2)c2nc3c(nc12)C1=NCCN1C(c1ccc(Cl)cc1)N3 (stereo not drawn) was tested, and the growth was 95.4%. With COc1ccc(-c2ccc(-c3ccc(C(=N)N)s3)s2)cc1 the growth was -80.8% (active). N=C(N)c1ccc(-c2ccc(-c3cccs3)s2)cc1F was tested, and the growth was -77.2% (active). Cc1csc(N/N=C/c2ccncc2)n1 gave a growth of 112%. In the case of CCCCCCCCCCCCCCCC1=NCCN1, the growth is reported as 77%. In the case of CCS(=O)(=O)Nc1cccc(Nc2c3cccc(C)c3nc3c(C)cccc23)c1OC, the growth is reported as 47.2%. For N/C(=N\O)c1ncc(-c2ccc(C(F)(F)F)cc2)c(NC2CCCCCC2)n1, the growth was -95% [100 µM] (active). With N/N=C(\C(=N\N)c1ccccc1)c1ccccc1 the growth was 112%. For COc1cc(/C=C/c2cc(/C=C/c3ccc(O)c(OC)c3)n(C(=O)Nc3ccc(F)c(Cl)c3)n2)ccc1O, the growth was -26.4% (active). Cc1cc(Nc2c3ccccc3nc3ccccc23)ccc1NS(C)(=O)=O showed a growth of 46.6%. With O=C(CC(=O)c1ccccc1F)Nc1ccc([N+](=O)[O-])cc1 the growth was 109%. CCCCCCCCCCCC1=NC(C)(C)CN1CCO was tested, and the growth was 81%. Compound COc1cc2ccc(C(C)=O)cc2cc1OC has a growth of 100%. With Cc1ccccc1Nc1n[nH]c(Cc2ccccc2)n1 the growth was 106%. Work on CNC1=C([N+](=O)[O-])C(c2ccccc2O)C(C#N)=C(c2cccs2)O1 (stereo not drawn) yielded a growth of 92%. CCN(C(=O)CCl)C(C)(C)C(SSSC(c1ccc(Cl)cc1)C(C)(C)N(CC)C(=O)CCl)c1ccc(Cl)cc1 (stereo not drawn) was tested, and the growth was 72.3%. For COc1cc2c(cc1OC)-c1cc(OC)c(OC)cc1C(CN(C)C)C2 (stereo not drawn), the growth was 59.9% [100 µM]. CCCCOC(=O)c1cc(O)c(O)c(O)c1 showed a growth of 61.8%. In the case of FC(F)(F)c1cc(-c2nnc3n2N=C(Cl)CS3)cc(C(F)(F)F)c1, the growth is reported as 116%. With COc1cc2ncnc(Nc3ccc(S(=O)(=O)Nc4cc(C)on4)cc3)c2cc1OCCCN1CCN(c2ccc([N+](=O)[O-])cc2)CC1 the growth was 103%. COc1ccc(/C=N/NC(N)=S)c(OC)n1 showed a growth of 111%. Work on O=C1c2cccc3cccc(c23)C(=O)N1CCCCCCCCCCN1C(=O)c2cccc3cccc(c23)C1=O yielded a growth of 109%. Work on O=C1OC(/C=C/c2ccccc2)=NC/1=C/c1ccccc1[N+](=O)[O-] yielded a growth of 98.4%. In the case of C=C(c1ccc(C(=O)NCCCn2ccnc2)cc1)c1cc2c(cc1C)C(C)(C)CCC2(C)C, the growth is reported as 25.7%. For O=[N+]([O-])c1ccc(Sc2nc(Cl)nc(NC3CCCC3)n2)cc1, the growth was -100% [100 µM] (active). O=C(NCCN1CCCCC1)n1cc(-c2ccncc2)c(-c2ccc(Cl)c(O)c2)n1 was tested, and the growth was 113%. CC(C)(C)c1cc(C[P+](c2ccccc2)(c2ccccc2)c2ccccc2)cc(C(C)(C)C)c1O was tested, and the growth was 13.8%. Work on N#Cc1ccc(-c2ccc(-c3cccs3)o2)cc1F yielded a growth of 80.5%. Cc1cccc2nc3ccccc3c(Nc3ccc(NS(C)(=O)=O)cc3)c12 gave a growth of 74.3%. In the case of COc1cc(OC)cc(-c2ccc(-c3ccc(C(=N)N)s3)s2)c1, the growth is reported as -42.9% (active). With C=C1C(=O)O[C@H]2[C@H]1CC/C(COC(=O)NCc1[nH]nc3ccccc13)=C\CC[C@@]1(C)O[C@@H]21 the growth was 5.37% (active). COC(=O)[C@H](Cc1cn(C)cn1)NC(=O)[C@H](CC(C)C)NC(=O)Nc1cc(C(F)(F)F)cc(C(F)(F)F)c1 was tested, and the growth was -98.8% [100 µM] (active). Work on CCOC(=O)c1cc(C(=O)OCC)c(C)nc1C yielded a growth of 114%. In the case of COC(=O)[C@@H](Cc1c[nH]c2ccccc12)NC(=O)/C=C/c1ccccc1, the growth is reported as -5.22% (active). Work on CCOC(=O)C(CCCCC(NC(C)=O)(C(=O)OCC)C(=O)OCC)(NC(C)=O)C(=O)OCC yielded a growth of 107%.

What follows are compounds tested on HS 578T breast in the same assay as above. Settings: 10 µM unless noted.
For N=C(N)c1ccc(-c2ccc(-c3ccco3)o2)cc1F, the growth was 48.8%. Work on CCOC(=O)Cn1c(-c2nonc2NC(=O)c2ccccc2F)nc2ccccc21 yielded a growth of 73.1%. CC(C)OC1OC(OC(C)C)C(OC(C)C)OC1OC(C)C (stereo not drawn) showed a growth of 101%. Work on Cc1nn(-c2ccccc2)c2nc3c(nc12)C1=NCCN1C(c1ccc(Cl)cc1)N3 (stereo not drawn) yielded a growth of 60.7%. COc1ccc(-c2ccc(-c3ccc(C(=N)N)s3)s2)cc1 was tested, and the growth was -56.8% (active). With N=C(N)c1ccc(-c2ccc(-c3cccs3)s2)cc1F the growth was -28.1% (active). Cc1csc(N/N=C/c2ccncc2)n1 was tested, and the growth was 104%. CCCCCCCCCCCCCCCC1=NCCN1 showed a growth of 84.4%. CCS(=O)(=O)Nc1cccc(Nc2c3cccc(C)c3nc3c(C)cccc23)c1OC was tested, and the growth was 61.2%. Work on N/N=C(\C(=N\N)c1ccccc1)c1ccccc1 yielded a growth of 108%. For COc1cc(/C=C/c2cc(/C=C/c3ccc(O)c(OC)c3)n(C(=O)Nc3ccc(F)c(Cl)c3)n2)ccc1O, the growth was -12.9% (active). For Cc1cc(Nc2c3ccccc3nc3ccccc23)ccc1NS(C)(=O)=O, the growth was 52.4%. O=C(CC(=O)c1ccccc1F)Nc1ccc([N+](=O)[O-])cc1 gave a growth of 110%. Work on CCCCCCCCCCCC1=NC(C)(C)CN1CCO yielded a growth of 59.3%. Compound Cc1ccccc1Nc1n[nH]c(Cc2ccccc2)n1 has a growth of 98.9%. CNC1=C([N+](=O)[O-])C(c2ccccc2O)C(C#N)=C(c2cccs2)O1 (stereo not drawn) showed a growth of 92.3%. With CCN(C(=O)CCl)C(C)(C)C(SSSC(c1ccc(Cl)cc1)C(C)(C)N(CC)C(=O)CCl)c1ccc(Cl)cc1 (stereo not drawn) the growth was 92.5%. COc1cc2c(cc1OC)-c1cc(OC)c(OC)cc1C(CN(C)C)C2 (stereo not drawn) showed a growth of 10.3% [100 µM]. For CCCCOC(=O)c1cc(O)c(O)c(O)c1, the growth was 86.4%. Work on FC(F)(F)c1cc(-c2nnc3n2N=C(Cl)CS3)cc(C(F)(F)F)c1 yielded a growth of 105%. COc1cc2ncnc(Nc3ccc(S(=O)(=O)Nc4cc(C)on4)cc3)c2cc1OCCCN1CCN(c2ccc([N+](=O)[O-])cc2)CC1 was tested, and the growth was 101%. In the case of COc1ccc(/C=N/NC(N)=S)c(OC)n1, the growth is reported as 103%. Compound O=C1c2cccc3cccc(c23)C(=O)N1CCCCCCCCCCN1C(=O)c2cccc3cccc(c23)C1=O has a growth of 99.1%. O=C1OC(/C=C/c2ccccc2)=NC/1=C/c1ccccc1[N+](=O)[O-] showed a growth of 107%. C=C(c1ccc(C(=O)NCCCn2ccnc2)cc1)c1cc2c(cc1C)C(C)(C)CCC2(C)C showed a growth of 59.7%. O=C(NCCN1CCCCC1)n1cc(-c2ccncc2)c(-c2ccc(Cl)c(O)c2)n1 was tested, and the growth was 92.5%. Work on CC(C)(C)c1cc(C[P+](c2ccccc2)(c2ccccc2)c2ccccc2)cc(C(C)(C)C)c1O yielded a growth of 16.2%. N#Cc1ccc(-c2ccc(-c3cccs3)o2)cc1F showed a growth of 51.2%. Cc1cccc2nc3ccccc3c(Nc3ccc(NS(C)(=O)=O)cc3)c12 was tested, and the growth was 87.8%. COc1cc(OC)cc(-c2ccc(-c3ccc(C(=N)N)s3)s2)c1 was tested, and the growth was -40.4% (active). C=C1C(=O)O[C@H]2[C@H]1CC/C(COC(=O)NCc1[nH]nc3ccccc13)=C\CC[C@@]1(C)O[C@@H]21 showed a growth of 62.5%. In the case of COC(=O)[C@H](Cc1cn(C)cn1)NC(=O)[C@H](CC(C)C)NC(=O)Nc1cc(C(F)(F)F)cc(C(F)(F)F)c1, the growth is reported as -17.3% [100 µM] (active). Work on CCOC(=O)c1cc(C(=O)OCC)c(C)nc1C yielded a growth of 126%. COC(=O)[C@@H](Cc1c[nH]c2ccccc12)NC(=O)/C=C/c1ccccc1 was tested, and the growth was -13% (active). With CCOC(=O)C(CCCCC(NC(C)=O)(C(=O)OCC)C(=O)OCC)(NC(C)=O)C(=O)OCC the growth was 104%.

Source: PubChem BioAssay (NCI)
